Bioassay records: PubChem BioAssay, National Center for Advancing Translational Sciences (NCATS)
Shown are actives, neighbours in structure and some others; about 19% of the full set was active somewhere.
KB-V1 cytotox: kills drug-selected multidrug resistant KB-V1 cells. KB-V1 MDR cells viability, CellTiter-Glo, 72 h. 400,000 compounds, 3.4% hits. Potency, µM (top dose mostly 46.1 µM), hits mostly cytotoxic; note: nearly all actives have a fitted effect of over 60% in size
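KB-V1, DMEM (no phenol red) + 10% FBS; cpd pin-transferred, titration series; 72 h, 37 degrees C; CellTiter-Glo, luminescence. Data normalized, curve-fit.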
KB-3-1 tox: kills parental KB-3-1 adenocarcinoma cells. KB-3-1 viability, CellTiter-Glo ATP luminescence, 72 h. Potency, µM (top dose mostly 46.1 µM), most hits filed as cytotoxic. 400,000 compounds, 1.4% hits; note: nearly all actives have a fitted effect of over 60% in size
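Using CellTiter-Glo luminescence, growth of non-resistant KB-3-1 adenocarcinoma cells is assessed 72 h after pin-tool compound addition at 37 °C. Normalized responses across the concentration series yield fitted curves.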
HT1080 IDH1KD tx: kills HT-1080 cells with IDH1 knockdown. 360,000 compounds, 2% hits. Potency, µM (highest dose often 46.1 µM), inactives show at the top dose activity, negative = toxicity, hits mostly cytotoxic. HT-1080 IDH1 knockdown viability, ATP luminescence, 48 h. AID 686971;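 note: 0% = DMSO wells and -100% = cell-free medium wells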
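CellTiter-Glo luminescence after 48 h compound exposure at 37 degrees C of IDH1-knockdown HT-1080 cells in 5% FBS RPMI. %Activity scaled between DMSO wells and cell-free media wells, with curves fitted and assigned curve classes.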
HT1080-NT tox: kills 2HG-producing HT-1080-NT fibrosarcoma cells; AID 686970; 360,000 compounds, 1.6% hits; Potency, µM (titrated, usually from 46.1 µM), without a hit: at the highest dose activity, negative = less viability, actives largely listed as cytotoxic; HT-1080-NT fibrosarcoma viability, CellTiter-Glo ATP luminescence, 48 h;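 note: NT is the 2HG producing partner of a matched IDH1 knockdown line; 0% = DMSO-treated cells and -100% = media-only wells without cells; nearly all actives have a fitted effect of over 55% in size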
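Compounds were tested in concentration-response format on HT-1080-NT cells for 48 hours at 37 degrees C. Cell viability came from CellTiter-Glo luminescence; curves were classified by r2, response magnitude and activity.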
TDP1 cell CPT: DT40-hTDP1 cell growth loss with CPT; AID 686979; Potency, µM (doses to about 46.2 µM), without a hit: at the highest dose activity change, negative = growth inhibition, usual class: inhibitors; 420,000 compounds, 12% hits; chicken DT40 Tdp1-/-;hTDP1 cells + 20 nM CPT, ATP luminescence, 48 h; note: nearly all actives have a fitted effect of over 55% in size
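Cell growth measured by CellTiter-Glo luminescence after a minimum 48 h, 37 C compound exposure with 20 nM CPT in Tdp1-knockout DT40 cells stably expressing hTDP1, seeded 400/well; qHTS titration format.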
DT40 TDP1 no CPT: qHTS for Inhibitors of human tyrosyl-DNA phosphodiesterase 1 (TDP1): qHTS in cells in absence of CPT | DT40 Tdp1-/- hTDP1 cells, no CPT, ATP luminescence, 48 h | Potency, µM (top dose mostly 46.2 µM), inactives show at the highest dose activity change, negative = growth inhibition, hits mostly inhibitors | 420,000 compounds, 15% hits; note: nearly all actives have a fitted effect of over 55% in size
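Camptothecin absent (DMSO only). Human TDP1-complemented DT40 knockout cells, 400 cells/well, 37 °C for minimum 48 hr; ATP measured via CellTiter-Glo, 30 min dark incubation, luminescence.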
* hit, by the source's call; i = inactive; ? = inconclusive; . = no result shown; ! = not active in a repeat; [ ] = remark or other dose. Calls come from the whole dose curve; as a rule, active = well fitted curve in the direction sought with a large enough effect; inconclusive = small, poorly fitted or top-dose-only effect, or another doubt; inactive = no such curve, though single readings can be large; an effect the other way counts as inactive or inconclusive. Unless noted, % is set by controls: 0 for no effect and ±100 for the full control effect; potency is the fitted concentration of half-maximal effect.

SMILES	KB-V1 cytotox	KB-3-1 tox	HT1080 IDH1KD tx	HT1080-NT tox	TDP1 cell CPT	DT40 TDP1 no CPT
Cc1ccc(-n2nnnc2SCC(=O)c2cc(C)n(-c3cc(C)on3)c2C)cc1	i	i	-16%[9.24 µM]	-18%	12µM*	15µM*
COc1ccc(-c2cnc(C)o2)cc1S(=O)(=O)Nc1c(C)cc(C)cc1C	i	i	.	.	16µM*	23µM*
Cn1c(NCc2ccco2)nc2c1c(=O)n(Cc1ccc(Cl)c(Cl)c1)c(=O)n2C	?	?	-11%	6%	?	18µM*
O=c1ccn(Cc2ccccc2)c(SCc2ccccc2)n1	i	i	9%	6%	-4%	?
CC1=C(C(=O)Nc2ccc(Cl)cc2)C(c2cccs2)n2nc(SCc3cccc(Cl)c3)nc2N1 (configuration not stated)	?	i	.	.	-3%	-21%
Cc1cnc(C(=O)N2CCCC(C(=O)c3cccc(OC(C)C)c3)C2)cn1 (configuration not stated)	i	i	-4%	3%	?	-26%
COc1ccccc1-c1cnc(C(O)c2ccc(Cl)cc2)[nH]1 (configuration not stated)	i	i	-14%	-5%	-19%	-20%
CCN1CCN(CC(=O)Nc2ccc(S(=O)(=O)N3C(C)CCCC3C)cc2)CC1 (configuration not stated)	i	i	8%	12%	-5%	?
Cc1ccccc1NC(=O)CC1SC(=O)N(c2ccccc2)C1=O (configuration not stated)	i	i	-12%	-2%	6.5µM*	4.6µM*
O/N=C(/C[n+]1csc2ccccc21)c1ccccc1	i	?	.	.	1.1µM*	1.1µM*
COc1ccc(NC(=O)c2cc(C)nc3ccccc23)cc1S(=O)(=O)Nc1ccccc1Cl	?	i	-4%	3%	-14%	?
COc1cc(Nc2ncc3c(n2)CCN(Cc2cc(F)cc(F)c2)C3)cc(OC)c1	8.2µM*	?	.	.	4.6µM*	3.7µM*
N=c1c2c(-c3ccccc3)c(-c3ccccc3)oc2ncn1CCN1CCOCC1	?	?	?	?	?	16µM*
Fc1ccc(N2CCN(C(c3cccs3)c3nnnn3CCc3ccccc3)CC2)cc1 (configuration not stated)	?	i	16%	19%	?	23µM*
O=C(CN1C(=O)NC2(CCCC2)C1=O)Nc1cc(C(F)(F)F)ccc1N1CCCCC1	i	i	-4%	0%	?	-20%
CN1C(=O)C2CCCCN2c2ccc(C(=O)NCc3ccccc3Br)cc21 (configuration not stated)	i	i	.	.	?	-22%
Cc1onc(-c2ccccc2Cl)c1C(=O)Nc1nc2ccc(S(C)(=O)=O)cc2s1	i	i	?	15µM*	8.2µM*	9.2µM*
COc1ccc(Cl)cc1NC(=O)CN(c1ccccc1)S(=O)(=O)N(C)C	?	?	-18%	-24%	29µM*	18µM*
c1ccc(CCn2nnnc2C(c2cccnc2)N2CCN(c3nc4ccccc4s3)CC2)cc1 (configuration not stated)	?	i	-17%	-13%	18µM*	11µM*
Cc1cc(F)ccc1S(=O)(=O)Nc1ccc(C(=O)N2CCCCCC2)cc1	i	i	1%	-9%	?	?
COc1ccc(NS(=O)(=O)c2cc(NC(=O)CCSc3ccccc3)ccc2OC)cc1	?	i	-13%	-10%	?	?
COc1cc(/C=N/Nc2ccc(C(=O)O)cc2)ccc1O	i	i	-7%	0%	1%	10%
Cc1ccc(NS(=O)(=O)c2ccc(-n3cccn3)cc2)c(Br)c1	?	?	-22%	-2%	18µM*!	16µM*
CCOC(=O)c1[nH]cnc1C(=O)N1CCN(C(=O)OC(C)(C)C)CC1	i	i	2%	17%	6%	2%
Cc1c(C2CC(=O)N(c3ccccc3)C2=O)[nH]n(-c2ccccc2)c1=O (configuration not stated)	i	i	9%	12%	16µM*	?
SMILES	KB-V1 cytotox	KB-3-1 tox	HT1080 IDH1KD tx	HT1080-NT tox	TDP1 cell CPT	DT40 TDP1 no CPT
O=C(COC(=O)/C=C/c1cccs1)Nc1nc(-c2ccccc2)cs1	i	i	-13%	-21%	16µM*	13µM*
COc1ccc(CCN2C(=O)c3[nH]nc(-c4ccccc4O)c3C2c2ccc(O)c(OC)c2)cc1 (configuration not stated)	i	i	.	.	?	?
COc1cc(-c2cc(-c3ccc(O)cc3)nc(N)c2C#N)ccc1O	?	?	?	?	-96%	?
Cc1cccn2c(=O)c3cc(C(=O)NC(C)c4ccccc4)c(=N)n(CCCn4ccnc4)c3nc12 (configuration not stated)	i	?	?	?	?	?
CCOc1ccccc1C(=O)Nc1ccsc1C(=O)OC	7.3µM*	5.8µM*	?	?	4.1µM*	3.7µM*
CCOC(=O)c1c(-c2ccccc2)oc2ccc(O)c(CN3CCOCC3)c12	?	i	?	?	23µM*	23µM*
COc1cccc(C(=O)Nc2cccc(-c3cn4c(C)csc4n3)c2)c1OC	i	i	.	.	18µM*	16µM*
OCCNC(=S)NC1CCCCC1	i	i	0%	2%	-3%	-14%
COc1ccc(OC)c(C(c2nnnn2CCc2ccccc2)N2CCN(c3ccccc3)CC2)c1 (configuration not stated)	i	i	3%	1%	?	35µM*
O=C(COc1c(Br)cc(Br)c2cccnc12)N1CCCCC1	i	i	-16%	-15%	-23%	?
CCOc1ccccc1C(=O)NC(C)CCc1ccccc1 (configuration not stated)	?	i	8%	13%	?	16µM*
Cc1nn(-c2ccccc2)c(Cl)c1C(=O)N1CCN(C)CC1	i	i	-1%	2%	8%	-25%
COC(=O)C1=CN(c2ccc3c(c2)OCO3)C(N)=C(C#N)C1c1cccc(F)c1 (configuration not stated)	3.7µM*	2.3µM*	1.8µM*	3.7µM*	1.3µM*	0.65µM*
CC(C)CNc1ncnc2c1ncn2[C@H]1CN(Cc2ccc(Cl)cc2)C[C@@H](CO)O1	i	i	-8%	-19%	?	?
CCc1cc2cc(C)ccc2nc1SCC(=O)Nc1cc(C)on1	9.2µM*	i	-21%	-1%	7%	-1%
COCc1nnc(NC(=O)CCCOc2ccccc2)s1	i	i	20%	2%	0%	-1%
